From the supplement of paper PMC12067926

Tests used:
Assay in all cases: relative growth (AUC of 72 h growth curve relative to DMSO control, dAUC) (ratio); higher = more growth (less inhibition), active = hit call of the paper
Details in all cases: 20 µM;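 active = growth AUC significantly below the DMSO wells by Dunnett test; inactive = the rest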
Community 7 = test system: Community 7
How it was run: (§1)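 Each chemical was tested at 20 µM (1% DMSO) in 96-well plates seeded with a 1:100 dilution of cultures grown to carrying capacity in Luria–Bertani medium. These were isolates from Icelandic stream sediments and Silwood Park soil, as well as whole sediment communities. A plate reader took A600 readings hourly over 72 h, and three biological replicates were averaged. Relative growth (dAUC) is the spline-integrated area under the growth curve relative to the mean of the DMSO controls.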

Community 8 = test system: Community 8
How it was run: as §1

Community 9 = test system: Community 9
How it was run: as §1

[1] = test system: Flavobacterium 1 (Flavobacterium glaciei)
How it was run: as §1

[2] = test system: Flavobacterium 2 (Flavobacterium succinicans)
How it was run: as §1

[3] = test system: Hymenobacter 1 (Hymenobacter glaciei)
How it was run: as §1

[4] = test system: Microbacterium 1 (Microbacterium arborescens)
How it was run: as §1

[5] = test system: Neobacillus 1 (Neobacillus soli)
How it was run: as §1

[6] = test system: Oryzobacter 1 (Oryzobacter terrae)
How it was run: as §1

[7] = test system: Paenibacillus 1 (Paenibacillus castaneae)
How it was run: as §1

[8] = test system: Prolinoborus 1 (Prolinoborus fasciculus)
How it was run: as §1

[9] = test system: Pseudomonas 1 (Pseudomonas baetica)
How it was run: as §1

[10] = test system: Pseudomonas 2 (Pseudomonas vancouverensis)
How it was run: as §1

[11] = test system: Pseudomonas 3 (Pseudomonas mandelii)
How it was run: as §1

[12] = test system: Pseudomonas 4 (Pseudomonas peli)
How it was run: as §1

[13] = test system: Pseudomonas 5 (Pseudomonas baetica)
How it was run: as §1

[14] = test system: Pseudomonas 6 (Pseudomonas sp.)
How it was run: as §1

[15] = test system: Rhizobium 1 (Rhizobium herbae)
How it was run: as §1

[16] = test system: Serratia 1 (Serratia sp. 2015-2462-01)
How it was run: as §1

[17] = test system: Sphingomonas 2 (Sphingomonas sp.)
How it was run: as §1

| Compound | relative growth (Community 7) | relative growth (Community 8) | relative growth (Community 9) | relative growth [1] | relative growth [2] | relative growth [3] | relative growth [4] | relative growth [5] | relative growth [6] | relative growth [7] | relative growth [8] | relative growth [9] | relative growth [10] | relative growth [11] | relative growth [12] | relative growth [13] | relative growth [14] | relative growth [15] | relative growth [16] | relative growth [17] |
| --- | --- | --- | --- | --- | --- | --- | --- | --- | --- | --- | --- | --- | --- | --- | --- | --- | --- | --- | --- | --- |
| C#CCN1C(=O)COc2cc(F)c(N3C(=O)C4=C(CCCC4)C3=O)cc21 | 1.07 (inactive) | 1.01 (inactive) | 0.923 (inactive) | 0.957 (inactive) | 0.977 (inactive) | 1.06 (inactive) | 1.04 (inactive) | 1.01 (inactive) | 1.04 (inactive) | 0.935 (inactive) | 0.972 (inactive) | 1.1 (inactive) | 1 (inactive) | 1.04 (inactive) | 0.985 (inactive) | 1.05 (inactive) | 1.05 (inactive) | 0.908 (inactive) | 0.938 (inactive) | 0.959 (inactive) |
| CC(C)N(C)S(=O)(=O)NC(=O)c1cc(-n2c(=O)cc(C(F)(F)F)n(C)c2=O)c(F)cc1Cl | 1.06 (inactive) | 1.08 (inactive) | 1.14 (inactive) | 1 (inactive) | 0.978 (inactive) | 1.04 (inactive) | 1 (inactive) | 0.98 (inactive) | 1.02 (inactive) | 0.99 (inactive) | 0.979 (inactive) | 1.01 (inactive) | 1.02 (inactive) | 1.04 (inactive) | 1.02 (inactive) | 1.06 (inactive) | 1.07 (inactive) | 1.05 (inactive) | 0.977 (inactive) | 1.07 (inactive) |
| CC(C)N(C(=O)COc1nnc(C(F)(F)F)s1)c1ccc(F)cc1 | 1.13 (inactive) | 1.02 (inactive) | 0.986 (inactive) | 1.01 (inactive) | 0.927 (inactive) | 0.849 (inactive) | 1.04 (inactive) | 0.965 (inactive) | 1.16 (inactive) | 0.899 (inactive) | 0.963 (inactive) | 1.07 (inactive) | 1.03 (inactive) | 1.07 (inactive) | 0.983 (inactive) | 1.01 (inactive) | 1.1 (inactive) | 1.02 (inactive) | 0.984 (inactive) | 1.09 (inactive) |
| Cc1cccc2sc3nncn3c12 | 1.05 (inactive) | 1.01 (inactive) | 0.899 (inactive) | 1.01 (inactive) | 0.95 (inactive) | 0.996 (inactive) | 1.05 (inactive) | 0.969 (inactive) | 1.05 (inactive) | 0.943 (inactive) | 1.01 (inactive) | 1.18 (inactive) | 0.997 (inactive) | 1.03 (inactive) | 0.947 (inactive) | 1.04 (inactive) | 1.1 (inactive) | 0.846 (inactive) | 0.947 (inactive) | 0.944 (inactive) |
| CC(C)(C)C(O)(CCc1ccc(Cl)cc1)Cn1cncn1 (stereo not given) | 0.983 (inactive) | 0.995 (inactive) | 0.862 (inactive) | 0.671 (active) | 0.816 (inactive) | 1.04 (inactive) | 1 (inactive) | 0.945 (inactive) | 1.41 | 0.808 (inactive) | 0.931 (inactive) | 1.15 (inactive) | 0.962 (inactive) | 1.03 (inactive) | 0.94 (inactive) | 0.979 (inactive) | 1.05 (inactive) | 0.918 (inactive) | 0.943 (inactive) | 1.06 (inactive) |
| ClC1C(Cl)C(Cl)C(Cl)C(Cl)C1Cl (stereo not given) | 1.03 (inactive) | 0.993 (inactive) | 0.963 (inactive) | 0.862 (inactive) | 0.932 (inactive) | 0.999 (inactive) | 1.01 (inactive) | 0.941 (inactive) | 1.13 (inactive) | 0.961 (inactive) | 0.987 (inactive) | 1.04 (inactive) | 0.993 (inactive) | 0.99 (inactive) | 0.982 (inactive) | 1.04 (inactive) | 1.02 (inactive) | 0.826 (inactive) | 0.97 (inactive) | 0.949 (inactive) |
| CC(C)N1C(=O)N(c2ccccc2)CS/C1=N\C(C)(C)C | 1.09 (inactive) | 1.08 (inactive) | 1.03 (inactive) | 0.891 (inactive) | 0.947 (inactive) | 1.06 (inactive) | 1.07 (inactive) | 0.906 (inactive) | 0.973 (inactive) | 1 (inactive) | 0.883 (inactive) | 1.05 (inactive) | 0.977 (inactive) | 1.02 (inactive) | 0.937 (inactive) | 1.03 (inactive) | 1.07 (inactive) | 0.931 (inactive) | 0.962 (inactive) | 1.05 (inactive) |
| COC(=O)c1ccccc1S(=O)(=O)NC(=O)Nc1nc(C)nc(OC)n1 | 0.941 (inactive) | 1.1 (inactive) | 1.1 (inactive) | 1.09 (inactive) | 1.08 (inactive) | 1.14 (inactive) | 1.01 (inactive) | 1.11 (inactive) | 0.997 (inactive) | 1.16 (inactive) | 1.03 (inactive) | 0.998 (inactive) | 1.01 (inactive) | 0.983 (inactive) | 1.08 (inactive) | 0.984 (inactive) | 0.905 (inactive) | 1.15 (inactive) | 1.11 (inactive) | 1.03 (inactive) |
| CC[C@H]1CCC[C@H](O[C@H]2CC[C@H](N(C)C)[C@@H](C)O2)[C@@H](C)C(=O)C2=C[C@@H]3[C@@H](C=C(C)[C@@H]4C[C@@H](O[C@@H]5O[C@@H](C)[C@H](OC)[C@@H](OC)[C@H]5OC)C[C@@H]34)[C@@H]2CC(=O)O1.CC[C@H]1CCC[C@H](O[C@H]2CC[C@H](N(C)C)[C@@H](C)O2)[C@@H](C)C(=O)C2=C[C@H]3[C@@H]4C[C@H](O[C@@H]5O[C@@H](C)[C@H](OC)[C@@H](OC)[C@H]5OC)C[C@H]4C=C[C@H]3C2CC(=O)O1 | 1.36 (inactive) | 0.95 (inactive) | 0.711 (inactive) | 0.859 (inactive) | 0.951 (inactive) | 1.06 (inactive) | 0.985 (inactive) | 0.965 (inactive) | 1.14 (inactive) | 0.832 (inactive) | 0.832 (inactive) | 1.14 (inactive) | 0.981 (inactive) | 1.04 (inactive) | 1.05 (inactive) | 1.06 (inactive) | 1.01 (inactive) | 0.89 (inactive) | 1.1 (inactive) | 1 (inactive) |
| Cc1cc(C(C#N)c2ccc(Cl)cc2)c(Cl)cc1NC(=O)c1cc(I)cc(I)c1O (stereo not given) | 0.817 (inactive) | 0.725 (inactive) | 0.394 (active) | 0.0126 (active) | 0.794 (active) | 0.00496 (active) | 0.99 (inactive) | 0.729 (active) | 0.00516 (active) | 0.325 (active) | 0.673 (active) | 0.846 (inactive) | 0.757 (active) | 0.822 (active) | 0.883 (inactive) | 0.844 (active) | 0.857 (inactive) | 0.478 (inactive) | 0.825 (active) | 0.0325 (active) |
| CC(Oc1ccc(Oc2ncc(C(F)(F)F)cc2Cl)cc1)C(=O)O (stereo not given) | 0.985 (inactive) | 1.04 (inactive) | 1.01 (inactive) | 0.929 (inactive) | 0.972 (inactive) | 1.05 (inactive) | 0.984 (inactive) | 0.973 (inactive) | 1.13 (inactive) | 0.966 (inactive) | 0.983 (inactive) | 1.1 (inactive) | 1.04 (inactive) | 1.05 (inactive) | 1 (inactive) | 1.03 (inactive) | 1.17 (inactive) | 1.11 (inactive) | 0.972 (inactive) | 1.08 (inactive) |
| Fc1ccc([C@]2(Cn3cncn3)O[C@H]2c2ccccc2Cl)cc1 (racemic) | 1.15 (inactive) | 1.04 (inactive) | 0.984 (inactive) | 0.944 (inactive) | 0.938 (inactive) | 0.943 (inactive) | 1.01 (inactive) | 0.963 (inactive) | 1.13 (inactive) | 0.92 (inactive) | 0.982 (inactive) | 0.942 (inactive) | 0.973 (inactive) | 1.04 (inactive) | 0.967 (inactive) | 0.992 (inactive) | 1.07 (inactive) | 1.08 (inactive) | 0.972 (inactive) | 1.01 (inactive) |
| CCOP(=S)(OCC)Oc1nc(Cl)c(Cl)cc1Cl | 0.998 (inactive) | 1.02 (inactive) | 1.06 (inactive) | 1.05 (inactive) | 0.996 (inactive) | 1.07 (inactive) | 0.991 (inactive) | 1.07 (inactive) | 1.04 (inactive) | 1.04 (inactive) | 0.989 (inactive) | 1.04 (inactive) | 1.01 (inactive) | 1.05 (inactive) | 0.991 (inactive) | 1.06 (inactive) | 1.08 (inactive) | 0.929 (inactive) | 0.993 (inactive) | 1.07 (inactive) |
| COCC(=O)N(c1c(C)cccc1C)[C@H](C)C(=O)OC | 0.993 (inactive) | 1.06 (inactive) | 1.1 (inactive) | 1.05 (inactive) | 1.02 (inactive) | 1.08 (inactive) | 1.03 (inactive) | 1.01 (inactive) | 0.955 (inactive) | 1.05 (inactive) | 0.988 (inactive) | 0.997 (inactive) | 0.974 (inactive) | 1.09 (inactive) | 1.03 (inactive) | 1.01 (inactive) | 1.01 (inactive) | 1.13 (inactive) | 0.965 (inactive) | 1.02 (inactive) |
